Drawing on PubChem BioAssay AID652105 (National Center for Advancing Translational Sciences (NCATS), 2013), this text covers max response for 53 compounds.

In all, about 330,000 compounds went through this assay and about 4,100 (1.2%) were called active. Not shown: some 2% with an inconclusive outcome. This excerpt belongs to a sample that is enriched for actives. Unmarked numbers belong to inactive results. The calls were made as follows: active = max response of -50% or lower; inconclusive = between -30% and -50%; inactive = -30% or higher.
% is scaled to controls: 0 for no effect and ±100 for the full control effect.

The target of this assay is Phosphatidylinositol 5-phosphate 4-kinase type-2 alpha (Homo sapiens) (UniProt P48426). Nature of the assay: qHTS for Inhibitors of phosphatidylinositol 5-phosphate 4-kinase (PI5P4K). Also: value at the top dose of about 77 µM. Particulars: PI5P4Kalpha enzyme, ADP-Glo luminescence, 60 min; active compounds read low. In outline: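 Controls without substrate or without enzyme flank wells where PI5P4Kalpha converts substrate using 5 microM ATP (final). Incubation lasts 60 minutes at room temperature; ADP formed is read by ADP-Glo luminescence.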
Phosphatidylinositol 5-phosphate 4-kinase type-2 alpha (Homo sapiens), sequence (P48426 whole entry, looked up): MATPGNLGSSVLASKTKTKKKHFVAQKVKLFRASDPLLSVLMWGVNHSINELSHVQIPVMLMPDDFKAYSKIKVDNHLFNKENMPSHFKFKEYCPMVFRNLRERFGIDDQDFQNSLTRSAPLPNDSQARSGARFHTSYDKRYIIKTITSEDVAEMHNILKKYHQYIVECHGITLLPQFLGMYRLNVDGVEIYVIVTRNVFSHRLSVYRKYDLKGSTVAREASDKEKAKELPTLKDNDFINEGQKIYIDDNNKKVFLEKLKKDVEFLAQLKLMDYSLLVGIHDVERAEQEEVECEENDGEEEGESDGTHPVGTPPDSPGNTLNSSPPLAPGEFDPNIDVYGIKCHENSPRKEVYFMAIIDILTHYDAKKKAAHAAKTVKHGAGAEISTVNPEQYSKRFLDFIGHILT
(In general: Quantitative high-throughput screening tests each substance at several concentrations.)
On to `CCOC(=O)C(C(=O)c1ccccc1)C(c1ccccc1)c1nccc2ccccc12` (stereo not drawn), for which the max response was -6.07%.
With `COc1ccc(NC(=O)C2Cc3c(-c4cccc(NC(C)=O)c4)ccnc3O2)cc1OC` (stereo not drawn) the figure was -8.09%.
The result for `COC(=O)c1cccc(NC(=O)CSc2nc(C)cc(=O)[nH]2)c1` reads -26.1%.
For `O=C(Nc1ccccc1)C1CCN(C(=O)c2ccc(Br)cc2)CC1`, the max response is -5.42%.
The result for `Cc1ccc(CSc2nc(-c3ccccc3)c(C#N)c(=O)[nH]2)cc1` reads -3.14%; that for `CC1=C(C(=O)OC(C)(C)C)C(c2ccc(Br)cc2)NC(=O)N1CCCC(=O)O` (stereo not drawn), -68.2% (active).
With `Cc1nn(CC(=O)Nc2ccc3c(c2)OCO3)c(C)c1[N+](=O)[O-]` the figure was 1.6%.
The result for `COc1ccc(N(C(=O)c2cccnc2)S(=O)(=O)c2ccc(OC)c(OC)c2)cc1` reads 0.0951%; that for `COc1ccc2[nH]c(=S)cc(C)c2c1`, -9.52%; that for `O=C(Nc1ncc([N+](=O)[O-])s1)C1COc2ccccc2O1` (stereo not drawn), -21.4%.
On to `Cc1sc2nc(CSCC(=O)Nc3c(Cl)cccc3Cl)[nH]c(=O)c2c1C`, for which the max response was 1.38%.
Turning to `O=C(/C=C/c1c(F)cccc1Cl)Nc1nn[nH]n1`, the max response was -56.7% (active).
On to `COc1cccc2c(C)c(C(=O)O)[nH]c12`, for which the max response was -63.9% (active).
With `S=c1[nH]nc(NCCc2ccccc2)s1` the figure was -73.1% (active).
For the compound `O=c1[nH]c2cccnc2n1-c1ccc([N+](=O)[O-])cc1`, the max response is 3.06%.
The result for `O=C(N/N=C/c1ccc([N+](=O)[O-])cc1)c1c[nH]c2ccccc12` reads 1.35%; that for `CCOC(=O)/C=c1\s/c(=C\c2ccccc2OC)c(=O)n1CC(=O)N1CCOCC1`, -6.89%.
The result for `CC(=O)N1CC[n+]2c(-c3ccc([N+](=O)[O-])cc3)csc21` reads -61% (active); that for `Nc1nc(CSc2nnnn2-c2ccccc2)nc(Nc2ccccc2)n1`, 2.21%; that for `OC(c1ccccc1)c1nc(-c2cnc3ccccc3c2)cs1` (stereo not drawn), -0.318%.
The result for `CC(=O)N1Cc2cc(C(=O)NCc3cccc(F)c3)nc(-c3cccc(C4=CCCC4)c3)c2[C@H]1CCO` reads -1.08%; that for `Cc1ccc(S(=O)(=O)N2CCN(CC(=O)N/N=C/c3cc([N+](=O)[O-])ccc3Cl)CC2)cc1`, 4.76%; that for `CCOC(=O)c1ccc(Nc2cc3ccccc3c(=O)[nH]2)cc1`, 3.2%.
For the compound `COc1ccc(-c2ccc(C(=O)NCCN3CCOCC3)c3occc23)c(C)c1`, the max response is 2.58%.
`CCCCC[C@H](C)N1C[C@@H](COCc2ccccc2)Oc2cc(N3CC[C@@H](N(C)C)C3)ccc2S1(=O)=O`: the max response is 27.1%.
The result for `CCOC(=O)C1=CC[C@@H](c2ccncc2)N(S(=O)(=O)c2ccc(C)cc2)C1` reads -0.549%; that for `CC(C)c1cccc(-c2csc(C(O)c3ccccc3)n2)c1` (stereo not drawn), 28.3%; that for `CCC(=C/c1sc2ccc3ccccc3c2[n+]1C)/C=C1\Sc2ccc3ccccc3c2N1C`, -90.2% (active).
Take `CCCCNC(=O)C[C@@H]1C[C@@]2(C(=O)OCC)CCC=C2N(Cc2cccc3ccccc23)C1=O`: the max response is 3.26%.
With `NNc1cccc(C=Cc2ccccc2)cc1=O`, the max response was -74.4% (active).
With `CCCCNC(=O)C[C@@H]1C[C@@]2(C(=O)OC)CC(C)(C)CC=C2N(Cc2ccco2)C1=O` the figure was 4.39%.
With `COc1cccc(-c2nc3nc(C)cc(C)n3c2NC2CCCCC2)c1` the figure was -7.02%; with `COc1cc2c(=O)n(C)c3ccccc3c2cc1OC`, 1.08%; with `COc1cc2cc(C(=O)N/N=C/c3cccc(OC)c3OC)[nH]c2cc1OC`, 0.853%.
The result for `Cc1ccnc(SC2CC(=O)N(c3ccccc3)C2=O)n1` (stereo not drawn) reads -1.33%.
Turning to `CCCNC(=O)C1(C)CCN(Cc2csc(-c3ccc(Cl)cc3)n2)C1` (stereo not drawn), the max response was -11.7%.
The result for `CCCc1[nH]nc2c1C(c1ccc(Br)s1)C(C#N)=C(N)O2` (stereo not drawn) reads -24.7%.
Consider `O=C(CSc1nnc(SCc2ccc(F)cc2)s1)Nc1ccc(C(=O)O)cc1`, for which the max response was -51.9% (active).
The result for `N#Cc1c(-c2ccccc2)cc(-c2ccccc2)nc1SCC(=O)O` reads -13.7%; that for `CC(=O)c1cccc(-c2cnc3c(NC=O)cc(-c4ccc(N(C)C)cc4)cn23)c1`, -17.5%.
The result for `CN1CCN(C(=O)c2ccc(NC(=O)c3ccc(Br)o3)cc2)CC1` reads -0.458%; that for `O=C(Nc1ccc2ccccc2c1[N+](=O)[O-])c1ccccc1`, -2.74%; that for `O=C(N/N=C/c1cc(Cl)cc([N+](=O)[O-])c1O)C(O)(c1ccccc1)c1ccccc1`, 3.34%.
The result for `CC1(OC(=O)C2CCCC2)C(=O)C=C2C=C(c3ccc(C#N)cc3)OC=C2C1=O` (stereo not drawn) reads -76.4% (active); that for `COc1cccc(-c2cnc3c(NC(C)=O)cc(-c4cc(F)ccc4OC)cn23)c1`, 0.465%.
Turning to `COc1ccc(-c2ccc3[nH]c4c(c3c2)CCN2C[C@H]3[C@H](C)ON(C)[C@H]3C[C@@H]42)cc1`, the max response was 0.74%.
The result for `O=C1c2ccccc2-c2ccccc2NC1O` (stereo not drawn) reads -1.89%.
The result for `C=CC(=O)Nc1ccc(Nc2ccnc(Nc3ccc(N4CCN(C)CC4)cc3)n2)cc1` reads -68.9% (active); that for `O=C(NC1CCCC1)C1c2ccccc2OCC(=O)N1Cc1ccccc1` (stereo not drawn), -0.138%.
With `O=C(c1ccccc1)N1CCN(c2cc(-c3ccccc3)nc3cc(-c4cccc(Cl)c4)nn23)CC1`, the max response is 6.72%.
Take `N=c1c2c3c(sc2ncn1N)CCCC3`: the max response was -4.92%.
Regarding `CC(=O)Nc1cc(-c2ccc(N3CCN(C)CC3)cc2)cn2c(-c3cccc(C(=O)N(C)C)c3)cnc12`, the max response is 4.25%.
For `CCOC(=O)[C@]12CCCC=C1N(Cc1ccc3c(c1)OCO3)C(=O)[C@H](CC(=O)NCc1cccs1)C2`, the max response was 3.13%.
